Assays:
[1] = system: Vero E6 infected with SARS-CoV-2; assay: morphology score (similarity to uninfected cells); higher = more like uninfected cells; settings: 24 h
[2] = system: Vero E6 infected with SARS-CoV-2; assay: SARS-CoV-2 infection rate relative to infected DMSO; higher = more infection, active = 60 or less; settings: 24 h

Row | SMILES | morphology score [1] | SARS-CoV-2 infection rate [2]
1 | COc1ccccc1C(=O)Nc1cc2c(cc1N1CCCC1)n(C)c(=O)n2C (10 µM) | 0.0131 | 93.5% (inactive)
2 | CCCCCCCCCC(=O)OC1(c2ccc(Cl)cc2)CCN(CCCC(=O)c2ccc(F)cc2)CC1 [haloperidol-decanoate] (10 µM) | 0.166 | 96% (inactive)
3 | CNC(=O)c1ccc(Nc2ncc(C(F)(F)F)c(NCc3nccnc3N(C)S(C)(=O)=O)n2)cc1 [defactinib] (0.833333 µM) | 0.0478 | 100% (inactive)
4 | CC1(C)S[C@@H]2[C@H](NC(=O)COc3ccccc3)C(=O)N2[C@H]1C(=O)O [penicillin-v-potassium] (10 µM) | -0.0155 | 116% (inactive)
5 | COc1ccc2cccc(N3CCN(CCNC(=O)c4ccc(F)cc4)CC3)c2c1 (10 µM) | 0.241 | 103% (inactive)
6 | C[N+](C)(CCOc1ccccc1)Cc1ccccc1 [bephenium-hydroxynaphthoate] (10 µM) | 0.171 | 94.5% (inactive)
7 | CN(C)c1ccc(C(=C2C=CC(=[N+](C)C)C=C2)c2ccc(N(C)C)cc2)cc1 [crystal-violet] (10 µM) | -0.0788 | 114% (inactive)
8 | O=S(=O)(O)CCS [mesna] (10 µM) | 0.157 | 109% (inactive)
9 | c1ccc2sc(N3CCN(Cc4ccc5c(c4)OCO5)CC3)nc2c1 [2-[1-(4-piperonyl)piperazinyl]benzothiazole] (10 µM) | 0.00324 | 102% (inactive)
10 | COc1ccc(-n2c(SCCCN3C(=O)c4cccc5cccc(c45)C3=O)nnc2-c2ccncc2)cc1 (0.833333 µM) | 0.102 | 108% (inactive)
11 | Cc1nn(C)c2c1C(c1cccc(Cl)c1)=NCCN2 [zometapine] (10 µM) | 0.136 | 104% (inactive)
12 | CCC(=O)OCN1C(=O)C=CC1=O (10 µM) | 0.14 | 97% (inactive)
13 | Cc1cc(C)cc(C(=O)O[C@H]2C[C@H]3CC[C@@H](C2)N3C)c1 [tropanyl-3,5-dimethylbenzoate] (10 µM) | 0.23 | 90% (inactive)
14 | CC(=O)OCC(=O)[C@H]1CC[C@H]2[C@@H]3CC[C@H]4C[C@H](O)CC[C@]4(C)[C@H]3C(=O)C[C@]12C [alfadolone-acetate] (10 µM) | -0.231 | 116% (inactive)
15 | CCOC(=O)c1ccc(NC2CCCCC2)c(N)c1 [ferrostatin-1] (10 µM) | 0.117 | 94% (inactive)
16 | C=CC(=O)Nc1ccc2ncnc(Nc3ccc(OCc4cccc(F)c4)c(Cl)c3)c2c1 (10 µM) | -0.0546 | 102% (inactive)
17 | COc1ccc2c(c1)C(=O)N(CCc1ccc(S(=O)(=O)NC(=O)NC3CCCCC3)cc1)C(=O)C2(C)C [gliquidone] (10 µM) | 0.283 | 98.5% (inactive)
18 | C[C@H](NC(=O)[C@@H](O)c1cc(F)cc(F)c1)C(=O)N[C@@H]1C(=O)N(C)c2ccccc2-c2ccccc21 (10 µM) | 0.165 | 101% (inactive)
19 | Cc1c(CN(C)C(=O)/C=C/c2cnc3c(c2)CCC(=O)N3)oc2ccccc12 (10 µM) | 0.182 | 94% (inactive)
20 | C[C@H](CCC(=O)NCCS(=O)(=O)O)[C@H]1CC[C@H]2[C@@H]3[C@H](O)C[C@@H]4C[C@H](O)CC[C@]4(C)[C@H]3C[C@H](O)[C@]12C [taurocholate] (10 µM) | -0.0884 | 116% (inactive)

Row | SMILES | morphology score [1] | SARS-CoV-2 infection rate [2]
21 | O=C(NCC(=O)N1CCCCC1)Nc1ccc2nnsc2c1 (10 µM) | -0.144 | 110% (inactive)
22 | O=C(O)c1cccc(-c2noc(-c3ccccc3F)n2)c1 [ataluren] (10 µM) | -0.00572 | 112% (inactive)
23 | C[C@@]1(c2cc(-c3cncnc3)c(F)cc2F)CCSC(N)=N1 (10 µM) | 0.151 | 106% (inactive)
24 | CC(=O)[C@H]1CC[C@H]2[C@@H]3CC[C@H]4C[C@H](O)CC[C@]4(C)[C@H]3C(=O)C[C@]12C [alfaxalone] (10 µM) | -0.0143 | 112% (inactive)
25 | NNC(=O)CN1C(=O)CN=C(c2ccccc2)c2cc(Br)ccc21 [gidazepam] (10 µM) | 0.101 | 100% (inactive)
26 | CCOc1c2c(c(OCC)c3ccccc13)C(=O)N(c1ccc(CC(=O)NS(=O)(=O)c3ccccc3)cc1)C2 (10 µM) | 0.117 | 104% (inactive)
27 | CC(C)N1Cc2cc(S(C)(=O)=O)ccc2N(CCN2CC=C(c3c[nH]c4cc(F)ccc34)CC2)S1(=O)=O (10 µM) | 0.178 | 97.5% (inactive)
28 | O=C(O)c1cc(=O)[nH]c(=O)[nH]1 [orotic-acid] (10 µM) | 0.104 | 104% (inactive)
29 | COc1cc(Cc2cnc(N)nc2N)cc(OC)c1OC [trimethoprim] (10 µM) | -0.0548 | 98.5% (inactive)
30 | CCOC(=O)[C@H](Cc1ccc([N+](=O)[O-])cc1)NC(=O)c1ccccc1 (10 µM) | 0.37 | 84.5% (inactive)
31 | Oc1ccc(Cl)cc1Cc1cc(Cl)ccc1O [dichlorophen] (10 µM) | 0.14 | 99.5% (inactive)
32 | OCc1cccnc1 [nicotinyl-alcohol-tartrate] (10 µM) | -0.13 | 118% (inactive)
33 | Nc1nc(NC[C@H]2CC[C@H](CNS(=O)(=O)c3cccc4ccccc34)CC2)nc2ccccc12 (0.833333 µM) | -0.0427 | 93.5% (inactive)
34 | O=C(O)c1cccnc1Nc1cccc(C(F)(F)F)c1 [niflumic-acid] (10 µM) | 0.127 | 104% (inactive)
35 | Cc1ccc2nc(NCCN)c3ncc(C)n3c2c1 (0.833333 µM) | -0.353 | 116% (inactive)
36 | O=C1CC2(CCCC2)CC(=O)N1CCCCNC[C@H]1COc2ccccc2O1 (racemic) (10 µM) | -0.0862 | 108% (inactive)
37 | CC[C@H](CC[C@@H](C)[C@H]1CC[C@H]2[C@@H]3CC=C4C[C@@H](O)CC[C@]4(C)[C@H]3CC[C@]12C)C(C)C [beta-Sitosterol] (10 µM) | 0.119 | 99% (inactive)
38 | N[C@H]1CCN(O)C1=O (10 µM) | 0.0281 | 99.2% (inactive)
39 | COc1ccc2c(c1)CN(C)CC2c1ccc(Cl)c(Cl)c1 (stereo not drawn) [diclofensine] (10 µM) | 0.0249 | 106% (inactive)

Reference: the supplement of paper PMC13380429
